Measurements from ChEMBL document CHEMBL1961873, “Compounds: GSK PKIS; Assays: Nanosyn kinase panel” (2012).

Biological target: Tyrosine-protein kinase JAK1 (Homo sapiens) (UniProt P23458)
Details: at 1 µM
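Further: each value is a mean inhibition of JAK1.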

Tyrosine-protein kinase JAK1 (Homo sapiens), sequence (P23458 whole entry): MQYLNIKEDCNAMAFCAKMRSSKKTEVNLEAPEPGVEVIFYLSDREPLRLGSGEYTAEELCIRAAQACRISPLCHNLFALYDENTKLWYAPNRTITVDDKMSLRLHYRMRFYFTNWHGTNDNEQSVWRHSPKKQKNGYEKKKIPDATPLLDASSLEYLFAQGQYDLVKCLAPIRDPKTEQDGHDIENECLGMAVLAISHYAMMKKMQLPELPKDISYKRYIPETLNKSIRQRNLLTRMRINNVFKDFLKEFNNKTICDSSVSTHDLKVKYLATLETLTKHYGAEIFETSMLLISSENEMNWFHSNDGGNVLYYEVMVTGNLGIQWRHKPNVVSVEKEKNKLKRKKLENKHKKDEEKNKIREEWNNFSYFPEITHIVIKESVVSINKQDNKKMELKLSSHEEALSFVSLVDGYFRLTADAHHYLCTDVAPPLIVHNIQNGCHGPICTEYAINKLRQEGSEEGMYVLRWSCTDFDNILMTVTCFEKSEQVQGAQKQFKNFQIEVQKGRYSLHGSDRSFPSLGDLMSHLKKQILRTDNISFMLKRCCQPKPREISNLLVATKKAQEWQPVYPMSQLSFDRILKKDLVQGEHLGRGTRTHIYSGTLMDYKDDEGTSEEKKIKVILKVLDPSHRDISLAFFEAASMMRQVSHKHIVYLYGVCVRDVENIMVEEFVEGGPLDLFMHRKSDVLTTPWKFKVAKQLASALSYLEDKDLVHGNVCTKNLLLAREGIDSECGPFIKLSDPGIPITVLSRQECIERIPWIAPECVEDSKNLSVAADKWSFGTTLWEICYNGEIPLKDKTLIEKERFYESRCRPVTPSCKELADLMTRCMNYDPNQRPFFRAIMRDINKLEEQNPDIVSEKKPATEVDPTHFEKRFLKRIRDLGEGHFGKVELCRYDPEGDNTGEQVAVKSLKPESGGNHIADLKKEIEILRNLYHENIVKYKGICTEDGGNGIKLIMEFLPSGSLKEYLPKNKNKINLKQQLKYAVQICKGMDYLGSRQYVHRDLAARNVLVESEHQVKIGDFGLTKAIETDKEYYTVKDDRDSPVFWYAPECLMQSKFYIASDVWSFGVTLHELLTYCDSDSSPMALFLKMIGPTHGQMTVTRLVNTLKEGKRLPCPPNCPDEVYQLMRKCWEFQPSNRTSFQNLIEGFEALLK

SMILES | inhibition
N#Cc1c(NC(=O)c2cccc3ccccc23)sc2c1CCCC2 | 3.68%
CCn1c(-c2nonc2N)nc2cncc(C(=O)N3CCNCC3)c21 | 4.72%
NS(=O)(=O)c1cccc(-c2ccc3c(NC(=O)C4CC4)n[nH]c3c2)c1 | -4.88%
CC1=C(C(=O)Nc2ccc3[nH]ncc3c2)C(c2ccc3ccccc3c2)CC(=O)N1 (stereo unspecified) | 29.5%
Cc1nnc(-c2ccc(C)c(-c3ccc(C(=O)Nc4cccc(C#N)c4)cc3)c2)o1 | 6.74%
Cc1nn(C)c2cc(N(C)c3ccnc(Nc4cccc(S(N)(=O)=O)c4)n3)ccc12 | 54.9%
CS(=O)(=O)CCN(CC#N)Cc1ccc(-c2ccc3ncnc(Nc4ccc(OCc5cccc(F)c5)c(Cl)c4)c3c2)o1 | 1.2%
NC(=O)c1cccc(Nc2nccc(Nc3cccc4[nH]ncc34)n2)c1 | 19.6%
COc1cc2ncn(-c3cc(OCc4ccccc4Cl)c(C(N)=O)s3)c2cc1OC | 5.86%
Cc1cccc(-c2n[nH]cc2-c2ccc3ncccc3n2)n1 | 3.85%
CCn1c(-c2nonc2N)nc2ccncc21 | 6.51%
COc1cc2ncn(-c3cc(OCc4ccccc4C(F)(F)F)c(C(N)=O)s3)c2cc1OC | 2.62%
NCc1ccc(-c2nc(-c3ccc(Cl)c(O)c3)c(-c3ccncc3)[nH]2)cc1 | 2.34%
CCN1CCC(CC(=O)Nc2n[nH]c3nc(-c4cccs4)c(Br)cc23)CC1 | -3.93%
Nc1nc(-c2ccc3c(c2)C(=Cc2cc(Br)c(O)c(Br)c2)C(=O)N3)cs1 | -0.48%
COc1ccc(-c2nn3ncccc3c2-c2ccnc(Nc3ccc(Cl)c(C(F)(F)F)c3)n2)cc1 | 10.6%
